The values that follow come from PubChem BioAssay (EPA / NIEHS).

The AC50 is the midpoint of the concentration-response curve, whichever way the signal moves.

Several values for one entry are separate records, joined by “and”; a condition that tells them apart may be missing. Identical values can stand only once. Inconclusive results are not listed. Some compounds were tested as several samples or in several runs, with calls that do not always agree. Activity calls are given as the source filed them. How the source made its calls, unless noted: active means hit-call score of the fitted dose curve at least 0.9, where 1 is the maximum; inconclusive means response in the unintended direction; inactive means score below 0.9.

The target in assay [1] is Nuclear receptor subfamily 1 group I member 3 (Homo sapiens) (UniProt Q14994). The assay can be described thus: ATG_CAR_TRANS: Attagene TRANS-FACTORIAL HepG2 Assay for human Constitutive Androstane Receptor (CAR) (AID 2282969).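 Further: activators raise reporter mRNA above DMSO so AC50 marks induction.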 The following applies: HepG2 Attagene TRANS-FACTORIAL CAR reporter. In a few lines: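 Steps: transient transfection of HepG2 with multiple GAL4-UAS reporter units; 24 h compound incubation; RNA isolation, RT-PCR, 6-FAM primer extension, HpaI digest; capillary electrophoresis. Gain-of-signal relative to DMSO negative control.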
Nuclear receptor subfamily 1 group I member 3 (Homo sapiens), sequence (Q14994 whole entry, looked up, the tested form may be a part): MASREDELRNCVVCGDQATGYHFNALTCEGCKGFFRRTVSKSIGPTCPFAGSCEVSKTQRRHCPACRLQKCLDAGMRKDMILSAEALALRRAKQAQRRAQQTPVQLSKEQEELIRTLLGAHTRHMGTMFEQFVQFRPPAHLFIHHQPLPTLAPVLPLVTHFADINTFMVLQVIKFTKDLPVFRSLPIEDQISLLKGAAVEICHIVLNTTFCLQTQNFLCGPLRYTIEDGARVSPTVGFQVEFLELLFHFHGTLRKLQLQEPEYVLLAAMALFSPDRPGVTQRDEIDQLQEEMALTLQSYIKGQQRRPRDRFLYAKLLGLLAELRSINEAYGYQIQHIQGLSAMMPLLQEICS

In assay [2] the target is Estrogen receptor (Homo sapiens) (UniProt P03372). As to the kind of experiment: ATG_ERa_TRANS: Attagene TRANS-FACTORIAL HepG2 Assay for human Estrogen Receptor alpha (ERa) (AID 2282970). Particulars: HepG2 Attagene TRANS ERa GAL4 reporter, mRNA. In short, it runs like this: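 Transfected HepG2 cells carrying GAL4-UAS-driven reporter units were dosed for 24 hours. Total RNA was reverse-transcribed, reporter sequences PCR-amplified, FAM-labelled, HpaI-digested and resolved by capillary electrophoresis. Increases over DMSO control defined activity.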
Estrogen receptor (Homo sapiens), sequence (P03372 whole entry, looked up, the tested form may be a part): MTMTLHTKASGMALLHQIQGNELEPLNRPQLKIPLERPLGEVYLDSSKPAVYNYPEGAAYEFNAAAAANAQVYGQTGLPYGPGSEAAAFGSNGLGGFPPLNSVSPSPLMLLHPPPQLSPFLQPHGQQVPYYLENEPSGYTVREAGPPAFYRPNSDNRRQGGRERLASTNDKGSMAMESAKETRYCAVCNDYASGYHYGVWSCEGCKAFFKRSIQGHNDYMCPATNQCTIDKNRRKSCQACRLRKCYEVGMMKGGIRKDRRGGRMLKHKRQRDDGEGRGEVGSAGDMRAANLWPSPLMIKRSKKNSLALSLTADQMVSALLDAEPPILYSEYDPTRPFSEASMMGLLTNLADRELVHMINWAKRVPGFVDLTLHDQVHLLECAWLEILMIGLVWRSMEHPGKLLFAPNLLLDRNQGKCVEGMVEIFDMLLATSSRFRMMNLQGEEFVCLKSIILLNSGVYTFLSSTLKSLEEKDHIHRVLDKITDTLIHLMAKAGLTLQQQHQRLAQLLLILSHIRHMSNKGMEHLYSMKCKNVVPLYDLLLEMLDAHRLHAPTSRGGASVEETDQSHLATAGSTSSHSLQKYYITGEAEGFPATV

For assay [3], the target named is Steroid hormone receptor ERR1 (Homo sapiens) (UniProt P11474). As to the kind of experiment: ATG_ERRa_TRANS: Attagene TRANS-FACTORIAL HepG2 Assay for human Estrogen-Related Receptor alpha (ERRa) (AID 2282971). Particulars: HepG2 Attagene TRANS reporter, ERRa transactivation. In a few lines:
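HepG2 cells were transiently transfected with multiple GAL4-UAS reporter units, then dosed with compound for 24 h. Total RNA was reverse-transcribed, reporter cDNA PCR-amplified and fluorescently labelled, and fragments resolved by capillary electrophoresis; induction was compared with DMSO.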

The target of assay [4] is X-box-binding protein 1 (Homo sapiens) (UniProt P17861). The assay can be described thus: ATG_Xbp1_CIS: Attagene CIS-FACTORIAL HepG2 Assay for human X-box Binding Protein 1 (XBP1) (AID 2282972; active means hit-call score of the fitted dose curve at least 0.9, where 1 is the maximum; inactive means score below 0.9). Particulars: HepG2 XBP1 cis-element reporter, Attagene multiplex; actives raise or lower the signal. In a few lines: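 Read-out: fluorescent reporter mRNA fragments resolved by capillary electrophoresis after RT-PCR. Human HepG2 liver cells carried transfected cis-promoter reporter units and were exposed to chemicals for 24 hours. Gain or loss of signal fitted relative to DMSO baseline.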
X-box-binding protein 1 (Homo sapiens), sequence (P17861 whole entry, looked up, the tested form may be a part): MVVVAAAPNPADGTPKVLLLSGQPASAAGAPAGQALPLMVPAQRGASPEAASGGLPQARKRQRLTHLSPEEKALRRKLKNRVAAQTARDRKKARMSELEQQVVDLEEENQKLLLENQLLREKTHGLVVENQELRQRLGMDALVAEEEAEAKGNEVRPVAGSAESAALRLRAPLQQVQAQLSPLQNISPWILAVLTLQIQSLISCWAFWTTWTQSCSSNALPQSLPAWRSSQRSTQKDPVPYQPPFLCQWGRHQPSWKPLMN

Assay [5] has as its target Estrogen-related receptor gamma (Homo sapiens) (UniProt P62508). The assay can be described thus: ATG_ERRg_TRANS: Attagene TRANS-FACTORIAL HepG2 Assay for human Estrogen-Related Receptor gamma (ERRg) (AID 2282977).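 Further: hits increase reporter signal over DMSO so potencies reflect activators.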 The following applies: HepG2 Attagene TRANS reporter, ERRg transactivation. In a few lines:
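Induction of reporter transcripts through a chimeric NR-Gal4 protein is quantified in transfected human HepG2 liver cells after 24 h chemical exposure, using RT-PCR with capillary electrophoresis detection and DMSO as baseline.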

In assay [6] the target is Glucocorticoid receptor (Homo sapiens) (UniProt P04150). As to the kind of experiment: ATG_GR_TRANS: Attagene TRANS-FACTORIAL HepG2 Assay for human Glucocorticoid Receptor (GR) (AID 2282978).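 Further: activators score as hits since higher reporter transcript over DMSO is fitted.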 Particulars: HepG2 Attagene TRANS GR reporter, mRNA transcription. In a few lines:
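HepG2 cells transiently transfected with multiplexed reporter units in which chimeric NR-GAL4 proteins drive GAL4-UAS reporters; 24 h compound exposure. Reporter mRNA measured by RT-PCR, 6-FAM labelling, HpaI digestion and capillary electrophoresis; gain-of-signal fitted versus DMSO.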

Assay [7] in a line: ATG_M_19_TRANS: Attagene TRANS-FACTORIAL HepG2 Assay for M19 Transcription Factor (Internal Marker) (AID 2282974). The following applies: HepG2 Attagene TRANS-FACTORIAL M19 internal marker reporter. In a few lines:
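HepG2 cells transiently transfected with multiple GAL4-UAS reporter transcription units were exposed to chemicals for 24 h. Reporter mRNA was read by RT-PCR, 6-FAM primer extension, HpaI digestion and capillary electrophoresis; gain of signal fitted relative to DMSO.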

A short description of assay [8]: ATG_GAL4_TRANS: Attagene TRANS-FACTORIAL HepG2 Assay for GAL4 (Internal Marker) (AID 2282976). The following applies: HepG2 Attagene TRANS GAL4 internal marker reporter. In short, it runs like this: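 Fluorescence from capillary electrophoresis of labelled RT-PCR products quantifies reporter mRNA induction after 24 h dosing of HepG2 cells carrying transfected GAL4-UAS reporter transcription units. Vehicle DMSO serves as baseline.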

The target in assay [9] is Bile acid receptor (Homo sapiens) (UniProt Q96RI1). The assay can be described thus: ATG_FXR_TRANS: Attagene TRANS-FACTORIAL HepG2 Assay for Farnesoid X Receptor (FXR) (AID 2282979).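 Further: hits raise reporter mRNA above DMSO so AC50 marks FXR activation.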 The following applies: HepG2 Attagene TRANS FXR-GAL4 reporter transcription. In short, it runs like this:
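Chimeric FXR-GAL4 activity in transiently transfected human HepG2 liver cells is scored as induction of reporter mRNA after 24 h of dosing. Detection uses RT-PCR with fluorescent labelling and capillary electrophoresis, with DMSO serving as baseline.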

Assay [10] concerns the target Oxysterols receptor LXR-alpha (Homo sapiens) (UniProt Q13133). The assay can be described thus: ATG_LXRa_TRANS: Attagene TRANS-FACTORIAL HepG2 Assay for human Liver X Receptor alpha (LXRa) (AID 2282980). Particulars: HepG2 Attagene TRANS reporter, LXRa transactivation. In short, it runs like this: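 Transient HepG2 transfectants, 24 h dosing, RT-PCR/CE mRNA reporter quantitation; gain-of-signal vs DMSO.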

Oxysterols receptor LXR-alpha (Homo sapiens), sequence (Q13133 whole entry, looked up): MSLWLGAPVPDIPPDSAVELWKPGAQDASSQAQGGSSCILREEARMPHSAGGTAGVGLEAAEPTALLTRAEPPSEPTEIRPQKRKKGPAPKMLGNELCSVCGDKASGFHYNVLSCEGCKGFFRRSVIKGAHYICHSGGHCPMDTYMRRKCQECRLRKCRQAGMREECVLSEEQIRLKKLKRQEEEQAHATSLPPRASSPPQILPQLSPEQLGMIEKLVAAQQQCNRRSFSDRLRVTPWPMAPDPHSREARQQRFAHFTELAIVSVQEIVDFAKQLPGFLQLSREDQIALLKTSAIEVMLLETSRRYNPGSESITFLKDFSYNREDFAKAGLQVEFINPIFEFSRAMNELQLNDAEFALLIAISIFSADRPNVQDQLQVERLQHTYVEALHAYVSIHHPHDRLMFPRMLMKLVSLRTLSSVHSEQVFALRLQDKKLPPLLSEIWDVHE
Estrogen-related receptor gamma (Homo sapiens), sequence (P62508 whole entry, looked up, the tested form may be a part): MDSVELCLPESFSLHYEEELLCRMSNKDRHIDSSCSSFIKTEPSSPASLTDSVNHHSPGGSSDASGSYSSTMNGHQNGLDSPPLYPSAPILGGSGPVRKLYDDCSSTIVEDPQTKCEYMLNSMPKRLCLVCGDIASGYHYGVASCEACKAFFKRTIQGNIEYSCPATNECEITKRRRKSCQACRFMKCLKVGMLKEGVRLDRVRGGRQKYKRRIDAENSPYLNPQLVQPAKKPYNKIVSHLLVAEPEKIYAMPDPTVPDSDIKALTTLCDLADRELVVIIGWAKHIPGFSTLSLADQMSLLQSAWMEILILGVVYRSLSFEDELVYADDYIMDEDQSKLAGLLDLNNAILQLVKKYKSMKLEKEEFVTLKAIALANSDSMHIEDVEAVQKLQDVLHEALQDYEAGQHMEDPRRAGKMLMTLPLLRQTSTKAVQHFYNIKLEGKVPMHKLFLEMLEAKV
Bile acid receptor (Homo sapiens), sequence (Q96RI1 whole entry, looked up, the tested form may be a part): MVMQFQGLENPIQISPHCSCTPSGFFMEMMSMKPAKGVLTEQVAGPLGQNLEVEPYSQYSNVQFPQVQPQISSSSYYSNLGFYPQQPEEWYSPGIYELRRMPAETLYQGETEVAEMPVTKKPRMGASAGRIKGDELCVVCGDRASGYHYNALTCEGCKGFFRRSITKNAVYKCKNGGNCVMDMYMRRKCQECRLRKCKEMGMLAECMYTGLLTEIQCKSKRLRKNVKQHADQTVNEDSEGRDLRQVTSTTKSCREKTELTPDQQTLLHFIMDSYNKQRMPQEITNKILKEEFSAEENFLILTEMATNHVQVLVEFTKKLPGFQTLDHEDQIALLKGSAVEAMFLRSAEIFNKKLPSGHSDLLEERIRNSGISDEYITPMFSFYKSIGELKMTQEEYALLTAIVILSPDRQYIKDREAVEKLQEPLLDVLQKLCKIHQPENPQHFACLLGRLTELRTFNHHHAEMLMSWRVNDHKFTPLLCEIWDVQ
Steroid hormone receptor ERR1 (Homo sapiens), sequence (P11474 whole entry, looked up, the tested form may be a part): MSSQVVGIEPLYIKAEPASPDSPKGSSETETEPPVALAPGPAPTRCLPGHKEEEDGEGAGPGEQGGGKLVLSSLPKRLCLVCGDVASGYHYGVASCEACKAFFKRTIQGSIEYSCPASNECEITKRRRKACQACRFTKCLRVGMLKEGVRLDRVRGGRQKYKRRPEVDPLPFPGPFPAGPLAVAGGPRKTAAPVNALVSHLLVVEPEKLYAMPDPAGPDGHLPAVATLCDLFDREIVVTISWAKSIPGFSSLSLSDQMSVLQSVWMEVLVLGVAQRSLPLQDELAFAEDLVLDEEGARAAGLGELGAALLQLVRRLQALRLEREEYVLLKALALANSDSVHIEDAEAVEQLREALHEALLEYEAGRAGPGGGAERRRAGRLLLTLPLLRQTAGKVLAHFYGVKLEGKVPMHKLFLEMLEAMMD
Glucocorticoid receptor (Homo sapiens), sequence (P04150 whole entry, looked up, the tested form may be a part): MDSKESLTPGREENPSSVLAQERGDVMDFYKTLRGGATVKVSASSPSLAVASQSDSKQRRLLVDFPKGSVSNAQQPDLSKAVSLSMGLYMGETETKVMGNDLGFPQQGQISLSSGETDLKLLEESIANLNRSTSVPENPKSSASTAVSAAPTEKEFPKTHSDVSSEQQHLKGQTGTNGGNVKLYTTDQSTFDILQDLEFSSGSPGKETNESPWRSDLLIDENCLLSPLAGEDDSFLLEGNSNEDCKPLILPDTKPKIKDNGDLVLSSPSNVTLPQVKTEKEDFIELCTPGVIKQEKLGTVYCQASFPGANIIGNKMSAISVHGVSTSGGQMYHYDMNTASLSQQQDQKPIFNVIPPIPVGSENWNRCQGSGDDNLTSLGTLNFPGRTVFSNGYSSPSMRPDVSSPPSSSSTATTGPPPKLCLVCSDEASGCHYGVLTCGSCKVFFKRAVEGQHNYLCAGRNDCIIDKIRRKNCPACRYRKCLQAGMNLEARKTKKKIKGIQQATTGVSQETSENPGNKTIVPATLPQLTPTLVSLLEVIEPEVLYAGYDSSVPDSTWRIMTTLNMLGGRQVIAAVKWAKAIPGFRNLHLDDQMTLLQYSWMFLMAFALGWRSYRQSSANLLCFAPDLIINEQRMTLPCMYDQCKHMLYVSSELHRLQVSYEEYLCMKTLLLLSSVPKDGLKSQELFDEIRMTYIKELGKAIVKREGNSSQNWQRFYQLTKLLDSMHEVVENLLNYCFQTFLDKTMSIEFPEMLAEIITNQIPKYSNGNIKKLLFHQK

As to `CCCCCCCCCCCC[N+](C)(C)CCCCCCCCCCCC`, the compound was classed as inactive in assay [1], in assay [2], in assay [3], in assay [4], in assay [5] and in assay [6].

As to `CCN(CC)CC`, the result in assay [1], in [2], in assay [4], in assay [7], in assay [8] and in assay [6] was inactive. Besides, the compound was classed as inactive in [9] and in [10].

As to `CCOC=C(C(=O)OCC)C(=O)OCC`, the compound was classed as inactive in assay [1], in assay [2], in assay [4], in assay [7] and in [6].

Regarding `CCN(CCC#N)c1ccccc1`, the call in assay [1], in assay [2], in [4], in [7], in assay [8] and in assay [6] was inactive. For the same compound, the compound was called inactive in assay [9] and in assay [10].

As for `O=c1cc(-c2ccccc2)oc2ccc3ccccc3c12`, the outcome in assay [1], in [2], in assay [4], in [7], in [5] and in assay [10] was inactive. The AC50 in assay [2] was 2.05 µM (active).

As for `CCCCCCCCCCCCCCCCCC[N+](C)(C)Cc1ccccc1`, the compound was classed as inactive in assay [1], in [2], in assay [3], in assay [4], in assay [8] and in [5]. Moreover, the compound was classed as inactive in assay [6], in assay [9] and in assay [10].

With `Cc1ccc(C(=O)c2ccccc2)cc1`, the result in [1], in assay [4], in assay [7], in assay [8] and in [9] was inactive. Further, in assay [2], the AC50 is 27.8 µM (active).

With `O=C1c2ccccc2C(=O)c2c(O)c(O)cc(O)c21`, the result in assay [1], in assay [3], in assay [4], in [7], in [8] and in [5] was inactive. For the same compound, the compound was called inactive in assay [6], in assay [9] and in assay [10]. The AC50 in assay [2] is 4.9 µM (active).

On to `COc1cccc(O)c1`, for which the compound was called inactive in assay [1], in assay [2], in assay [4], in assay [7], in assay [8] and in assay [10].

On to `Cc1ccc2ccc3ccc(C)cc3c2c1`, for which the outcome in assay [1], in assay [4], in assay [7], in assay [5], in [6] and in assay [9] was inactive. Also, in assay [2], the AC50 is 7.58 µM (active).

Take `CCCCCCCCCCCCCCCC(=O)OC`: the compound was classed as inactive in assay [1], in [2], in assay [4], in [7] and in assay [8].

Turning to `O=C(Nc1cccc([N+](=O)[O-])c1)c1cc2ccccc2cc1O`, the outcome in assay [1], in assay [2], in assay [3], in assay [4], in assay [7] and in [5] was inactive. For the same compound, the compound was classed as inactive in [9] and in assay [10].

Take `NNc1nc(-c2ccc([N+](=O)[O-])cc2)cs1`: the compound was classed as inactive in assay [1], in assay [2], in [4], in assay [7], in assay [5] and in [9]. For the same compound, the compound was called inactive in assay [10].

With `CCCCc1ccc2ccccc2c1S(=O)(=O)O`, the result in [1], in [2], in assay [4], in assay [7], in assay [5] and in assay [9] was inactive.

On to `c1ccc(CNc2ncnc3c2ncn3C2CCCCO2)cc1` (configuration not stated), for which the compound was called inactive in assay [1], in assay [4], in [6], in [9] and in assay [10].

`O=C(O)CCC(F)(F)C(F)(F)C(F)(F)C(F)(F)C(F)(F)F`: the AC50 in assay [2] is 118 µM (active). Also, the result in assay [2], in assay [3], in assay [4], in [6], in assay [9] and in assay [10] was inactive.

For `Cc1ccc(C)c(S(=O)(=O)O)c1`, the compound was called inactive in assay [1], in assay [4] and in assay [10].

`O=P(O)(O)CCC(F)(F)C(F)(F)C(F)(F)C(F)(F)C(F)(F)C(F)(F)F`: the outcome in assay [2], in assay [3], in [4], in [7], in assay [8] and in assay [6] was inactive. The outcome in assay [9] and in assay [10] was inactive.

Take `CCCCN(C)C`: the result in [1], in assay [4], in assay [6] and in assay [9] was inactive.

As for `O=C(O)CN(CCCN(CC(=O)O)CC(=O)O)CC(=O)O`, the call in assay [1], in assay [4], in assay [8], in assay [9] and in [10] was inactive.

For the compound `CCCCCC(C)OC(=O)COc1ccc(Cl)c2cccnc12` (configuration not stated), the compound was classed as inactive in [1], in [4], in [6] and in assay [9].

As for `Clc1ccc2c(Cl)ccnc2c1`, the outcome in [2], in assay [3], in assay [4] and in assay [6] was inactive.

Turning to `CCCCCCOC(=O)c1ccc(O)cc1`, the AC50 was 3.24 µM (active) in assay [2] and 54.6 µM (active) in [4]. Besides, the compound was called inactive in [3], in [7], in assay [9] and in [10].

Take `O=C1C=CC(=O)N1c1cccc(N2C(=O)C=CC2=O)c1`: the compound was called inactive in assay [2], in [3], in [4], in assay [5], in assay [6] and in assay [9]. The compound was classed as inactive in assay [10].

Consider `C=CC(=O)OCCN(CC)CC`, for which the call in [1], in assay [7], in assay [8], in assay [9] and in [10] was inactive. Moreover, in assay [4], the AC50 was 29 µM (active).

On to `Brc1cc(Br)c(Oc2c(Br)cc(Br)c(Br)c2Br)cc1Br`, for which the call in assay [2], in [3], in [4], in [7], in assay [5] and in [6] was inactive. For the same compound, in [9], the outcome was inactive.

Turning to `O=C(CC(=O)C(F)(F)C(F)(F)C(F)(F)F)c1cccs1`, the compound was classed as inactive in [2], in assay [3], in assay [7], in [5], in assay [6] and in assay [9]. Further, the call in assay [10] was inactive. In addition, the AC50 in assay [4] was 8.17 µM (active) and 32.9 µM (active).

As for `CC(C)[C@@H]1CC[C@@H](C)C[C@H]1O`, the compound was called inactive in [1], in assay [4], in [7], in [8] and in assay [9].
